Source: PubChem BioAssay (NCATS)
Results filed as inconclusive are left out. Active and inactive are the calls of the source. The call rests on the fitted dose curve; in most records, active means well fitted curve in either direction with a large enough effect (not every such curve was filed as active); inconclusive means small, poorly fitted or top-dose-only effect, or another doubt; inactive means flat fitted curve, though single readings scatter.

Experiment: AP1 Signaling Pathway (AID 357);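 further: ME-180 reporter cells stimulated with EGF at its EC50 level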
Conditions: ME-180 (cervical carcinoma) AP-1-bla reporter, EGF-induced, beta-lactamase ratio, 5 h; at 17.2 µM (top of the series) unless noted
Procedure, shortened: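 Modulation of EGF-driven AP-1 transcription was assessed with a beta-lactamase reporter in ME-180 cells. Compound and EC50 EGF were co-incubated 5 hours at 37 °C before 2.5-hour CCF4 loading at room temperature and dual-emission reading.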
On the % scale 0 is the no-effect control and ±100 the full control effect.

Activity change, negative = inhibition, inactive:
Cc1nn(CC(N)=O)c(=O)c2ccccc12 11.8%
COc1ccc(OC)c(C2C(C#N)=C(N)Oc3cc(C)[nH]c(=O)c32)c1 (stereo not given) -7.62%
Cc1ccc2[nH]c(CCN(C)C)c(CC#N)c2c1 12.9%
COc1cc(C2CC(C(F)(F)F)n3ncc(C(=O)O)c3N2)cc(OC)c1OC (stereo not given) 6.2%
CC(=N\O)/C(CN(C)C)=N/O -9.85%
Cc1cc(=O)oc2cc(OCCSCCN3CCOCC3)ccc12 -6.35%
CCCOc1cccc(C2C(C(=O)c3ccc(C)o3)=C(O)C(=O)N2CCCN(C)C)c1 (stereo not given) -10.8%
CSC(=Nc1ccccc1)C1=C(O)COC1=O 3.1%
Cn1c(NCc2cccnc2)nc2c1c(=O)n(Cc1ccccc1F)c(=O)n2C -1.33%
CCCOc1cccc(C2/C(=C(/O)c3ccccc3)C(=O)C(=O)N2CCN(C)C)c1 (stereo not given) 5.11%
COc1ccccc1N(O)C1CC(=O)N(c2ccc(Br)cc2)C1=O (stereo not given) -7.13%
N/C(CCN1CCOCC1)=N/O 18.7%
O=C1C(=O)N(CCCn2ccnc2)C(c2ccccn2)/C1=C(/O)c1ccccc1 (stereo not given) 15.8%
C=CCn1c(SCC(=O)c2ccccc2)nnc1-c1ccc2c(c1)OCO2 -7.81%
Cc1ccc(S(=O)(=O)NC(=O)NCc2ccc3c(c2)OCO3)cc1 12.9%
CSc1nc(N)nc(SCC(=O)CC(=O)OC(C)C)c1C#N -2.75%
CN(C)C(CN1C(=O)C2CC=CCC2C1=O)c1cn(C)c2ccccc12 (stereo not given) 10.2%
COC(=O)CN1C2(C#N)CCCCC2CC2CCCCC21C#N (stereo not given) 2.79%
Cc1ccc(-n2ncc3c(N4CCCC4)ncnc32)c(C)c1 -15%
COC(=O)CSc1nnc2n(-c3ccc(OC)cc3)c(=O)c3c4c(sc3n12)CCCCC4 -16%
COC(=O)c1ccc(C2/C(=C(\O)c3cccc(OC)c3)C(=O)C(=O)N2CCCN(C)C)cc1 (stereo not given) 2.5%
CC12CCC(C(=O)NCCCN3CCOCC3)(OC1=O)C2(C)C (stereo not given) 12%
CCN(CC)CCCN1C(=O)C(=O)/C(=C(/O)c2ccc(OC)cc2)C1c1ccco1 (stereo not given) 9.88%
CC(=O)Nc1ccc(OC(=O)CC2SC(=O)NC2=O)cc1 (stereo not given) 6.63%
CC1=C(c2ccc(Cl)cc2)[N+](=O)C(C)(C)N1[O-] 8.72%
CCCCOC(=O)c1[nH]c(C)c(C(=O)OC)c1C -3.13%
O=C(O)CC(C(=O)N(c1ccccc1)c1ccccc1)N1CCOCC1 (stereo not given) -5.33%
COc1cccc(NC(=O)CSC2=C(C#N)C(c3ccco3)C3=C(CCCC3=O)N2)c1 (stereo not given) -18.7%
O=C(NC1(C(F)(F)F)C(=O)Nc2c1c(=O)[nH]c(=O)n2-c1ccccc1)c1cccnc1 (stereo not given) -3.2%
COC(=O)CSCC(=O)Nc1cc2c(cc1C(C)=O)OCO2 -1.75%
CCOC(=O)Oc1ccc2c(c1)C(C)=CC(C)(C)N2C(=O)OCC 4.5%
N#Cc1c(NCCN)nc(NCc2ccccc2)c2c1CCN(Cc1ccccc1)C2 0.0828%
Cc1cc(=O)oc2ccc(OCC(=O)N3CCc4ccccc43)cc12 2.4%
N/C(=N\S(=O)(=O)c1ccc(Cl)s1)c1ccccc1 -2.33%
CCOC(=O)Cn1c(SC)nc2sc3c(c2c1=O)CC(C)(C)OC3 3.62%
O=C(C1=C(O)C(=O)N(c2ncccn2)C1c1cccc(Cl)c1)c1ccco1 (stereo not given) -4.37%
Cc1ccc(N(CC(O)CN2CCCC2)S(=O)(=O)c2ccc(C)cc2)cc1 (stereo not given) 0.0608%
CC(C)Cc1[nH]c(=O)c(C#N)c2c1CCCC2 3.62%
COCCCn1c2nc3ccccc3nc2c2c(=O)n(CC3CCCO3)cnc21 (stereo not given) 0.107%
CCn1cc(/C=N/O)c(C)n1 -0.439%
